Screening results (PubChem)
Cruzain Triton – inhibitors of Trypanosoma cruzi cruzain with detergent. P25779. purified cruzain, Z-FR-AMC fluorescence, 0.01% Triton. 0.43% of 200,000 active. Potency, µM, for the others: max response, negative = inhibition, usual class: inhibitors;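 note: plate controls were neutral wells for no effect and buffer without enzyme for full effect; nearly all actives have a fitted effect of over 40% in size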
Target sequence (P25779 123-467 limits assumed): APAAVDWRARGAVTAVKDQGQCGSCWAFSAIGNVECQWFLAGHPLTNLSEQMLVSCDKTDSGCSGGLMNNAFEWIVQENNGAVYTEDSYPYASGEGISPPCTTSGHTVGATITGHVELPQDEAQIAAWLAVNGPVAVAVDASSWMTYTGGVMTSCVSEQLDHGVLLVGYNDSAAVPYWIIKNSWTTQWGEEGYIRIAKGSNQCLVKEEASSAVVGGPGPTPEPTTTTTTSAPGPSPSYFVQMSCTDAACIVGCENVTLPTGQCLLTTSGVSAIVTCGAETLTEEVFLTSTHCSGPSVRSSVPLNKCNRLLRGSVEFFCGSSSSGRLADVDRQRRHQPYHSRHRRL
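Purified cruzain (1.5 nM final) was preincubated with compounds for 15 min at room temperature in 100 mM sodium acetate pH 5.5, 5 mM DTT, 0.01% Triton X-100. Reaction started with 2 uM Z-FR-AMC; AMC fluorescence change over 60 s gave activity.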
Cruzain noTriton – blocks cruzain activity in detergent-free assay. purified cruzain, Z-FR-AMC fluorescence, no detergent. Potency, µM, without a hit: max response, negative = inhibition, usual class: inhibitors. 2.3% of 200,000 active. AID 1476. P25779;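 note: plate controls were enzyme without inhibitor for no effect and buffer without enzyme for full effect; nearly all actives have a fitted effect of over 40% in size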
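Purified cruzain at 1.5 nM, pre-incubated 15 min with compound at room temperature in 100 mM sodium acetate pH 5.5, 5 mM DTT, 0.00005% Triton X-100. Reaction started with 2 uM Z-FR-AMC; AMC fluorescence increase over 60 s gives rate.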
Numbers without * were called inactive. In the library only some 2.5% were active in any assay of this set; here they are far more common. Calls come from the whole dose curve; as a rule, active = well fitted curve in the direction sought with a large enough effect; inconclusive = small, poorly fitted or top-dose-only effect, or another doubt; inactive = no such curve, though single readings can be large; an effect the other way counts as inactive or inconclusive. Potency is the fitted concentration of half-maximal effect.

How did COc1ccccc1NC(=O)C1=C(C)Nc2nc(SCc3ccc(Cl)cc3)nn2C1c1ccccc1Cl (centres undefined) do in these assays?
Cruzain Triton: -5.9%; Cruzain noTriton: -2.1%

What do the screens show for `O=C1CSC(=S)N1/N=C/C=C/c1ccccc1`?
Cruzain Triton: inconclusive; Cruzain noTriton: 31.6µM*

Results for CC(C)(C)C(=O)Nc1c(C(=O)N2CCN(c3ccc(F)cc3)CC2)oc2ccccc12 ?
Cruzain Triton: -5.7%; Cruzain noTriton: 14.0%

What do the screens show for `Cc1nc(C)c(-c2csc(NCc3ccco3)n2)s1`?
Cruzain Triton: -7.2%; Cruzain noTriton: -7.6%

What do the screens show for `O=C(O)[C@H]1C2c3ccccc3C(c3ccccc32)[C@@H]1C(=O)NCC1CC1`?
Cruzain Triton: -3.0%; Cruzain noTriton: -3.0%

What do the screens show for `COc1ccc(Br)cc1C1Sc2ccccc2NC2=C1C(=O)c1ccccc12` (centres undefined)?
Cruzain Triton: -1.7%; Cruzain noTriton: 15.8µM*

Results for C=CCn1c(SCC(=O)NCc2ccco2)nc2sc3c(c2c1=O)CCCC3 ?
Cruzain Triton: -1.1%; Cruzain noTriton: -12.6%

What do the screens show for `O=C(Nc1ccc(-c2cn3ccccc3n2)cc1)c1ccc(Cl)cc1`?
Cruzain Triton: -2.9%; Cruzain noTriton: 12.6µM*

Results for CN(C)S(=O)(=O)c1ccc(C(=O)NCCS(=O)(=O)N2CCN(c3ccccc3)CC2)cc1 ?
Cruzain Triton: 1.0%; Cruzain noTriton: 0.2%

What do the screens show for `COCCCNC(=O)c1[nH]c2cc(OC)ccc2c1Sc1ccc(C)cc1`?
Cruzain Triton: 1.3%; Cruzain noTriton: 26.3%

Results for N#Cc1c(NC(=O)CCN2C(=O)c3ccccc3C2=O)oc(-c2ccccc2)c1-c1ccccc1 ?
Cruzain Triton: -2.7%; Cruzain noTriton: inconclusive

How did CCOC(=O)CSc1nc2c(c(-c3ccc(C)o3)c1C#N)CCCC2 do in these assays?
Cruzain Triton: -10.7%; Cruzain noTriton: 22.9%

What do the screens show for `N#C/C(=C\c1cc([N+](=O)[O-])c(N2CCOCC2)cc1N1CCOCC1)c1nc2ccccc2[nH]1`?
Cruzain Triton: -8.0%; Cruzain noTriton: inconclusive

How did O=c1oc2ccc(Br)cc2cc1-c1csc(-c2ccc(Cl)cc2)n1 do in these assays?
Cruzain Triton: 2.1%; Cruzain noTriton: -5.7%

What do the screens show for `O=C(Nc1ccc2ccccc2c1)c1cn(-c2ccccc2)nc1-c1cccs1`?
Cruzain Triton: -0.6%; Cruzain noTriton: 20µM*

How did O=C(Cn1nnc(-c2cccc(C(F)(F)F)c2)n1)NC(=O)NCc1ccco1 do in these assays?
Cruzain Triton: 4.9%; Cruzain noTriton: 15.8µM*

Results for CCCCCCNc1nc(NCc2ccco2)nc(OCC)n1 ?
Cruzain Triton: -4.5%; Cruzain noTriton: -0.6%

How did CCOC(=O)N1CCc2c(sc3c2c(=O)n(Cc2ccccc2)c(=O)n3Cc2cccc(Cl)c2)C1 do in these assays?
Cruzain Triton: -3.0%; Cruzain noTriton: 7.94µM*

How did Cc1cc(C)c(CN2C(=O)c3ccccc3S(=O)(=O)c3ccc(C(=O)OCC4CCCO4)cc32)c(C)c1 (centres undefined) do in these assays?
Cruzain Triton: -2.0%; Cruzain noTriton: 12.6µM*

What do the screens show for `CN1C(=O)/C(=C2\SC(=S)N(CC3CCCO3)C2=O)c2ccccc21` (centres undefined)?
Cruzain Triton: 0.3%; Cruzain noTriton: 0.4%

What do the screens show for `COC(=O)c1cc(NC(=O)c2cc3sccc3n2Cc2ccc(Cl)cc2)cc(C(=O)OC)c1`?
Cruzain Triton: -0.1%; Cruzain noTriton: 7.94µM*

Results for COc1cc(C2CC(=O)N(Cc3cccc(F)c3)c3ccccc3S2)cc(OC)c1OC (centres undefined) ?
Cruzain Triton: -2.3%; Cruzain noTriton: inconclusive

Results for Cc1cc(C)cc(NC(=O)CSc2nc3c(oc4ccccc43)c(=O)n2-c2ccccc2F)c1 ?
Cruzain Triton: -1.3%; Cruzain noTriton: 20µM*

Results for N#C/C(=C\c1c[nH]c2ccccc12)C(=O)Nc1ncc(Cc2ccc(Cl)cc2Cl)s1 ?
Cruzain Triton: -1.5%; Cruzain noTriton: 7.94µM*

Results for COc1ccccc1N1CCN(S(=O)(=O)CCNC(=O)COc2ccc(C(C)C)cc2)CC1 ?
Cruzain Triton: -8.3%; Cruzain noTriton: inconclusive

How did Cc1ccc(C(=O)NCCSc2c(C)[nH]c3ccccc23)cc1[N+](=O)[O-] do in these assays?
Cruzain Triton: -7.5%; Cruzain noTriton: -2.0%

How did CCCCC(=O)Nc1ccc(NC(=O)c2ccc([N+](=O)[O-])cc2)cc1OC do in these assays?
Cruzain Triton: -1.3%; Cruzain noTriton: -2.7%

What do the screens show for `Cc1cccc(-c2nc(S(=O)(=O)c3ccccc3)c(N3CCN(c4ccccc4)CC3)o2)c1`?
Cruzain Triton: -0.2%; Cruzain noTriton: -29.8%

How did CCOc1ccccc1Nc1sc(C(=O)c2ccccc2)c(N)c1S(=O)(=O)c1ccc(C)cc1 do in these assays?
Cruzain Triton: 2.2%; Cruzain noTriton: inconclusive

Results for Cc1cc(C)c(S(=O)(=O)Nc2ccc3c4c(cccc24)CC3)c(C)c1 ?
Cruzain Triton: -2.8%; Cruzain noTriton: 20µM*

How did Cc1ccc(S(=O)(=O)ON2C(=O)c3ccccc3C2=O)c(C)c1 do in these assays?
Cruzain Triton: 12.6µM*; Cruzain noTriton: 15.8µM*

How did O=[N+]([O-])c1ccc(S(=O)(=O)Cc2ccccc2)c2nonc12 do in these assays?
Cruzain Triton: -5.9%; Cruzain noTriton: -9.3%

How did Cc1occc1C(=O)N/N=C/C1=C(N2CCOCC2)C(=C\c2ccc(Cl)cc2Cl)/CC1 do in these assays?
Cruzain Triton: -5.0%; Cruzain noTriton: 25.1µM*

What do the screens show for `CCC(C)NC(=O)Cn1c(=O)c2cccn2c2ccc(F)cc21` (centres undefined)?
Cruzain Triton: -0.4%; Cruzain noTriton: 9.2%

How did COc1ccc(OC)c(CNC(=O)c2ccc(NC(=O)c3nsc4ccccc34)cc2)c1 do in these assays?
Cruzain Triton: -0.4%; Cruzain noTriton: inconclusive

Results for Cc1nnc(SCC(=O)Nc2nc(-c3ccccc3)cs2)n1N ?
Cruzain Triton: 4.2%; Cruzain noTriton: -19.5%

How did CCCOc1ccc(/C=C/C(=O)Nc2ccc([N+](=O)[O-])cc2C)cc1 do in these assays?
Cruzain Triton: 2.5%; Cruzain noTriton: 25.1µM*

Results for COc1ccc(-c2csc(Nc3cccnc3)n2)cc1 ?
Cruzain Triton: 10.7%; Cruzain noTriton: inconclusive

What do the screens show for `COc1ccc(C(=O)CSc2nnc(-c3cc(C)on3)o2)cc1`?
Cruzain Triton: -4.9%; Cruzain noTriton: -16.2%

Results for Cc1cc(C)c(/C=C/c2onc(C)c2S(=O)(=O)N2CCC(C(=O)NCc3ccccc3Cl)CC2)c(C)c1 ?
Cruzain Triton: -4.5%; Cruzain noTriton: -0.2%

How did O=C1C2=C(Nc3ccccc3SC2c2ccccc2C(F)(F)F)c2ccccc21 (centres undefined) do in these assays?
Cruzain Triton: -7.8%; Cruzain noTriton: inconclusive

Results for CCn1cc2nc(SCc3cccc(C(F)(F)F)c3)n(Cc3ccc(Cl)cc3)c(=O)c2n1 ?
Cruzain Triton: 1.8%; Cruzain noTriton: -2.1%

How did COc1ccc(NC(=O)c2c(C)oc3ccc(O)c(CN4CCCCCC4)c23)cc1 do in these assays?
Cruzain Triton: -1.9%; Cruzain noTriton: -2.0%

Results for O=S(=O)(NCCc1csc2nc(-c3ccc(F)cc3)nn12)c1ccc(Oc2ccccc2)cc1 ?
Cruzain Triton: -1.1%; Cruzain noTriton: -11.0%

How did Cn1nnnc1Sc1ncnc2scc(-c3ccccc3)c12 do in these assays?
Cruzain Triton: 3.3%; Cruzain noTriton: 15.8µM*
